ssDAF-12 act = S. stercoralis DAF-12 nuclear receptor activators, primary screen, cell-based, luminescence, HEK293, GRIP1 co-expression, lit1-tk-luc | Nuclear hormone receptor DAF-12 (Strongyloides stercoralis) | HEK293 ssDAF-12/GRIP1 lit1-tk-luc reporter; % of 3 µM dafachronic acid response | activation, % at 6.8 µM | actives 1% (n = 370,000) | AID 652126, 2013;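 active means activation above the mean over all tested compounds plus 3 SD, cut at about 0.9% in these data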;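 further: 0% = DMSO-only wells and 100% = 3 µM delta7-dafachronic acid wells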
hgDAF12 agonist = H. glycines DAF-12 receptor agonists, primary screen, cell-based, luminescence, HEK293, GAL4 fusion, UAS-luciferase; Nuclear hormone receptor DAF-12 (Heterodera glycines), GAL4 fusion; activation, % at 6.8 µM; actives 1.8% (n = 370,000); HEK293 GAL4-hgDAF12 UAS-luciferase reporter, agonist luminescence; normalized to butyrate control;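 active means activation above a cutoff set at the mean of all screened compounds plus 3 SD, cut at about 10% in these data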;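 further: 0% = DMSO wells and 100% = sodium butyrate wells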
hcDAF12 agonist = H. contortus DAF-12 nuclear receptor activators, primary screen, cell-based, luminescence, HEK293, lit1-tk-luc reporter; AID 652067, 2013; actives 1.4% (n = 370,000); HEK293 hcDAF-12 lit1-tk-luc reporter; 0% DMSO, 100% Δ7-dafachronic acid; activation, % at 6.8 µM;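 active means activation above the mean of all tested compounds plus 3 SD, cut at about 5.5% in these data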;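 further: 100% = response to 3 µM Δ7-dafachronic acid high control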
DAX1 inh-1 = DAX1 (NR0B1) inhibitors, primary screen, cell-based, HEK293, Gal4-DAX1, luciferase luminescence. AID 504766, 2011. actives 0.99% (n = 340,000). inhibition, % at 6.75 µM. HEK293 Gal4-DAX1 luciferase reporter. Nuclear receptor subfamily 0 group B member 1 (Homo sapiens), P51843;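 active means inhibition above the mean over all tested compounds plus 3 SD, cut at about 4.2% in these data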;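 further: 0% = DAX1-transfected cells with DMSO and 100% = empty-vector control cells with DMSO; inhibition shows as a rise in luminescence from relieved DAX1 repression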
DAX1 inh-2 = DAX1 (NR0B1) inhibitors on StAR promoter, primary screen, cell-based, luminescence, SF-1 (NR5A1), full-length DAX-1. HEK293T StAR-luciferase reporter, SF-1/DAX-1 repression relief. inhibition, % at 6.8 µM. actives 1.1% (n = 370,000). AID 652010, 2013;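 active means inhibition above the mean over all tested compounds plus 3 SD, cut at about 3.6% in these data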;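 further: 0% = DAX-1 cells with DMSO and 100% = cells lacking DAX-1 with DMSO; higher inhibition means more luminescence from relief of DAX-1 repression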
DAX1 inh confirm = DAX1 (NR0B1) inhibitors relieving SF-1 repression, confirmation, cell-based, luminescence, HEK293T, full-length DAX-1, SF-1 activated StAR promoter; shares compounds with DAX1 inh-2; HEK293T StAR-promoter luciferase reporter, SF-1/DAX-1 repression; inhibition, % at 6.8 µM; actives 87% (n = 2,400);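 active means inhibition above the average of every tested compound plus 3 SD, cut at about 3.8% in these data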;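 further: 0% = DAX-1 cells with DMSO and 100% = no DAX-1 control cells with DMSO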
Target sequence (P51843 whole entry, looked up): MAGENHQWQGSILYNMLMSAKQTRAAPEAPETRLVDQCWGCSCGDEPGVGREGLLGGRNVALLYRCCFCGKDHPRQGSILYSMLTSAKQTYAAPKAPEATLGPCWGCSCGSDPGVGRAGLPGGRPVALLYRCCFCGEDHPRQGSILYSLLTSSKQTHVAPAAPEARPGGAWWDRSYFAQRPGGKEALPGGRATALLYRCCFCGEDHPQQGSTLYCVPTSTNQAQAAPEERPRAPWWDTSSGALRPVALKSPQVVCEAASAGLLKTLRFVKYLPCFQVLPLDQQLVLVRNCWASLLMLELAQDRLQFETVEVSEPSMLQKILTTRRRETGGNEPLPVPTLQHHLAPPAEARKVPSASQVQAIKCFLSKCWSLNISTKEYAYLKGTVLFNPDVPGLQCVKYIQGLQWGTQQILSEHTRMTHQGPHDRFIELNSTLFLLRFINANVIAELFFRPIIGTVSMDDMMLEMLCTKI
SF1 mutant ctr = StAR reporter signal changes without DAX1, counter-screen for DAX1 inhibitor project, cell-based, luminescence, AF-2 mutant SF-1, transactivation. actives 78% (n = 2,400). shares compounds with DAX1 inh-2. inhibition, % at 6.8 µM. HEK293 StAR-luciferase, SF-1 AF2 mutant;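 active means inhibition above the mean of all tested compounds plus 3 SD, cut at about 3% in these data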;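 further: 0% = DAX-1 transfected cells with DMSO and 100% = cells without DAX-1 with DMSO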
The depositor's hits bear a star. In the library only some 4.1% were active in any assay of this set; here they are far more common.

`O=C(NC1CCCCN(Cc2ccc(OC(F)(F)F)cc2)C1=O)c1cccc(F)c1` (configuration not stated) gave ssDAF-12 act -2, hgDAF12 agonist 0, hcDAF12 agonist 0 and DAX1 inh-2 0.
For COc1cccc(NC(=O)C(=O)N/N=C(\C)CC(=O)Nc2ccc(NC(C)=O)cc2)c1 the results were ssDAF-12 act 0, hgDAF12 agonist 13*, hcDAF12 agonist 2, DAX1 inh-1 1, DAX1 inh-2 5.8*, DAX1 inh confirm 5.9* and SF1 mutant ctr 5.8*.
O=C(Nc1ccc(Cl)cn1)c1ccc2nccnc2c1 was read as ssDAF-12 act 1.6*, hgDAF12 agonist 7, hcDAF12 agonist 1, DAX1 inh-1 1, DAX1 inh-2 6.4*, DAX1 inh confirm 4.5* and SF1 mutant ctr 2.
For COc1cc(/C=C2\SC(=S)N(CCCCC(=O)O)C2=O)ccc1OS(=O)(=O)c1ccc(C)cc1 the results were ssDAF-12 act -1, hgDAF12 agonist -4, hcDAF12 agonist 0, DAX1 inh-1 1, DAX1 inh-2 5.9*, DAX1 inh confirm 6.2* and SF1 mutant ctr 5.8*.
CCOC(=O)[C@]12CCCC=C1N(CCCOC)C(=O)[C@@H]2CC(=O)NCC12CC3CC(CC(C3)C1)C2 was read as ssDAF-12 act -2, hgDAF12 agonist -3, hcDAF12 agonist -3 and DAX1 inh-2 0.
For COCc1[nH]nc2c1C(c1ccc(F)cc1)NC2=O (configuration not stated) the results were ssDAF-12 act -1, hgDAF12 agonist 3, hcDAF12 agonist 3 and DAX1 inh-2 3.
Screening COc1ccc(Cc2nc3ccc(C(=O)N4CCCC4)cc3o2)cc1 returned ssDAF-12 act 1.1*, hgDAF12 agonist 11*, hcDAF12 agonist 2, DAX1 inh-1 3, DAX1 inh-2 8.3*, DAX1 inh confirm 9.2* and SF1 mutant ctr 3.4*.
O=C(CSc1nc2[nH]c(=O)cc(O)c2s1)Nc1cccc(Br)c1 was read as ssDAF-12 act -1, hgDAF12 agonist -1, hcDAF12 agonist 0, DAX1 inh-1 1, DAX1 inh-2 5.7*, DAX1 inh confirm 2 and SF1 mutant ctr 2.
Screening Oc1ccc(Cl)cc1N=Nc1ccccc1 returned ssDAF-12 act -1, hgDAF12 agonist 3, hcDAF12 agonist -2, DAX1 inh-1 0 and DAX1 inh-2 0.
`O=C(NC1CCCCC1)c1ccc(-c2cccc([N+](=O)[O-])c2)o1` gave ssDAF-12 act 0, hgDAF12 agonist 9, hcDAF12 agonist 2, DAX1 inh-1 1, DAX1 inh-2 7.9*, DAX1 inh confirm 11* and SF1 mutant ctr 4.1*.
For CCOC(=O)c1sc(NC(=O)Nc2ccccc2F)nc1C the results were ssDAF-12 act 0, hgDAF12 agonist 2, hcDAF12 agonist 3, DAX1 inh-1 -2 and DAX1 inh-2 3.7*.
Cc1ccc(NC(=O)COc2ccc3c(c2)OCO3)c(Cl)c1 was read as ssDAF-12 act -1, hgDAF12 agonist 13*, hcDAF12 agonist 3, DAX1 inh-1 1, DAX1 inh-2 5.0*, DAX1 inh confirm 9.2* and SF1 mutant ctr 4.3*.
For Cc1cc([N+](=O)[O-])ccc1N=Nc1c(N)[nH]n(-c2ccccc2)c1=O the results were ssDAF-12 act 1, hgDAF12 agonist -2, hcDAF12 agonist 2, DAX1 inh-1 0 and DAX1 inh-2 1.
`CCc1ccc(C2c3[nH]c4ccccc4c3CCN2C(=O)c2ccc(=O)n(C)n2)cc1` (configuration not stated) gave ssDAF-12 act 0, hgDAF12 agonist 2, hcDAF12 agonist 1, DAX1 inh-1 0 and DAX1 inh-2 0.
Screening COc1cc(C)ccc1OCC(=O)Nc1ccc2c(c1)OCO2 returned ssDAF-12 act 0, hgDAF12 agonist 9, hcDAF12 agonist 2, DAX1 inh-1 1, DAX1 inh-2 6.2*, DAX1 inh confirm 7.7* and SF1 mutant ctr 6.3*.
`Cc1ccc(S(=O)(=O)N(C)CC(=O)Nc2cc(C)ccn2)cc1` gave ssDAF-12 act 0, hgDAF12 agonist 10*, hcDAF12 agonist 5, DAX1 inh-1 3, DAX1 inh-2 4.6*, DAX1 inh confirm 6.8* and SF1 mutant ctr 5.2*.
`O=c1oc(Nc2ccccc2Cl)nc2ccccc12` gave ssDAF-12 act 0, hgDAF12 agonist 11*, hcDAF12 agonist 2, DAX1 inh-1 2, DAX1 inh-2 4.8*, DAX1 inh confirm 10* and SF1 mutant ctr 3.8*.
`COC(=O)C1=C(C)N(Cc2ccc(Br)cc2)C(=S)NC1c1cccc(F)c1` (configuration not stated) gave ssDAF-12 act -1, hgDAF12 agonist 3, hcDAF12 agonist -1 and DAX1 inh-2 -3.
Screening COc1ccc(OC)c(S(=O)(=O)N(CCc2ccc(OC)c(OC)c2)Cc2cccs2)c1 returned ssDAF-12 act -2, hgDAF12 agonist -2, hcDAF12 agonist -2 and DAX1 inh-2 -2.
`COc1ccc(C(=O)NCCS(=O)(=O)NCCc2ccccc2)cc1` gave ssDAF-12 act 0, hgDAF12 agonist 6, hcDAF12 agonist 2, DAX1 inh-1 0, DAX1 inh-2 4.8*, DAX1 inh confirm 3.8* and SF1 mutant ctr 2.
Screening CC(C)(C)c1nnc(NC(=O)COc2ccc3c(c2)OCO3)s1 returned ssDAF-12 act 0, hgDAF12 agonist 3, hcDAF12 agonist 1, DAX1 inh-1 1, DAX1 inh-2 7.9*, DAX1 inh confirm 9.1* and SF1 mutant ctr 7.2*.

Screening results: PubChem BioAssay, The Scripps Research Institute Molecular Screening Center
